The list is not random: actives were taken first. Their share in the collection is about 3%.
FBA Mtb inh = inhibits M. tuberculosis FBA enzyme | P9WQA3 | purified M. tuberculosis FBA, fluorescence read-out | inhibition, % at 1 µM | 360,000 tested, 2.3% active | AID 588726
Target sequence (P9WQA3 whole entry, looked up): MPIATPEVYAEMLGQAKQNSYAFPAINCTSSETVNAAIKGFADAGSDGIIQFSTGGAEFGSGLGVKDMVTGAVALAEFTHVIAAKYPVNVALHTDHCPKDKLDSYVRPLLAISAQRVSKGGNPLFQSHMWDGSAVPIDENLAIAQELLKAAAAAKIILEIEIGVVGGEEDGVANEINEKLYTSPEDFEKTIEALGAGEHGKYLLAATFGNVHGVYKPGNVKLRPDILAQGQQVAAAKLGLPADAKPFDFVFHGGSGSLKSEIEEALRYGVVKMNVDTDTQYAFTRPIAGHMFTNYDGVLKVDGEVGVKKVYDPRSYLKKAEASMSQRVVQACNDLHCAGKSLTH
BH1578 lux ind = inducers of Vibrio cholerae quorum light production without autoinducers; 350,000 tested, 0.16% active; activation, % at 18.7 µM; V. cholerae BH1578 lux reporter, luminescence, 6 h; in the data active = activation mostly above about 9.7%, no sharp cut-off
Mtb BioA inh = inhibitors of Mycobacterium tuberculosis BioA enzyme; 360,000 tested, 0.096% active; AID 602481; purified M. tuberculosis BioA enzyme, plate reader; inhibition, % at 9.99 µM; in the data active = inhibition above about 40%
GDH-TPI counter-1 = GDH-TPI coupled enzyme inhibition counter-screen; inhibition, % at 4.8 µM; 360,000 tested, 1.2% active; AID 588335; GDH-TPI coupled enzyme counterscreen, NADH absorbance; in the data active = inhibition above about 30%
Mtb FBA confirm = confirmation of M. tuberculosis fructose-bisphosphate aldolase inhibitors; shares compounds with FBA Mtb inh; purified M. tuberculosis FBA, fluorescence read-out; inhibition, % at 1 µM; 5,600 tested, 78% active; AID 651616
GDH-TPI counter-2 = inhibits GDH-TPI coupling enzymes, flagging Mtb FBA hits; shares compounds with FBA Mtb inh; GDH-TPI coupled enzyme counterscreen, fluorescence; inhibition, % at 1 µM; 5,600 tested, 81% active; in the data active = inhibition above about 10%
A number is an active result; n = inactive; x = not tested or not shown; + = active, no number. Cut-off read from the data, not from the text of the source, unless noted: active = inhibition above about 27%; inactive = the rest.

SMILES	FBA Mtb inh	BH1578 lux ind	Mtb BioA inh	GDH-TPI counter-1	Mtb FBA confirm	GDH-TPI counter-2
Cc1cc(C)n2nc(-c3ccsc3-n3c(C)ccc3C)cc2n1	46	n	n	n	61	27
COc1ccc2cc(-c3nc4ccccc4n3C)c(=O)oc2c1	59	n	n	39	198	+
CC(=O)Nc1ccc(S(=O)(=O)N=S(C)C)cc1	n	n	n	n	x	x
Cc1csc(NC(=O)c2ccccc2O)n1	66	n	n	n	99	85
COc1ccc(C(=O)C2CCCN(C(=O)c3ccnn3C)C2)c(C)c1 (stereo unspecified)	n	x	n	n	x	x
COc1ccc(NC(=O)Nc2ccc3c(c2)C(=O)N([C@@H](C)CO)C[C@H](C)[C@@H](CN(C)S(=O)(=O)c2ccccc2)O3)cc1	x	x	n	x	x	x
Cc1cccc2[nH]c3c(N4CCN(C(=O)c5ccco5)CC4)ncnc3c12	44.0	n	n	n	57.9	42.4
CC1(C(=O)NCc2ccccc2)Cc2c(-c3ccc4c(c3)OCO4)ccnc2O1 (stereo unspecified)	68.6	n	n	n	109.1	104.7
C/C=C/c1ccc2c(c1)O[C@H](CN(C)C(=O)c1ccc(F)cc1)[C@@H](C)CN([C@@H](C)CO)S2(=O)=O	x	x	n	x	x	x
COc1cc2c3nnc(-c4ccc(F)cc4)c-3cn(Cc3ccc(C)cc3)c2cc1OC	n	n	n	n	x	x
Cc1nc2c(c(=O)c3ccccc3n2C)c(=O)n1C1CCCCCC1	37	n	x	n	45	46
Cc1ccc(/C=N/NC(=O)c2c(C)nc3ccc(Br)cn23)cc1	n	n	n	n	x	x
CN(C(=O)c1ccncc1)c1nnc(-c2ccccn2)s1	47.6	n	n	n	146.2	132.7
CCCCn1c(N)c(C(=O)NCCN2CCOCC2)c2nc3ccccc3nc21	80	n	n	n	+	+
COc1ccc2oc(C(=O)OCC(=O)NC3(C#N)CCCC3)c(C)c2c1	35	n	x	n	+	+
O=c1[nH]cnc2nc(-c3ccccc3)c(-c3ccccc3)nc12	50.0	n	n	n	n	n
C[C@H]1CCCCO[C@@H](CN(C)S(=O)(=O)c2cn(C)cn2)[C@@H](C)CN([C@@H](C)CO)C(=O)c2cc(NS(=O)(=O)c3cn(C)cn3)ccc2O1	x	x	n	x	x	x
COc1ccc(-c2c(-c3ccccc3)n(C)c3ccccc23)cc1	41	n	n	n	n	n
CCN1CCCC1CNC(=O)c1cc2c(-c3cccc(OC)c3)nn(C)c2s1 (stereo unspecified)	36.2	n	n	n	100.4	58.7
O=C(C[C@H]1CC[C@H]2[C@@H](COC[C@@H](O)CN2C(=O)c2ccccc2)O1)Nc1nccs1	x	x	n	x	x	x
COC(=O)C1(C)Nc2ccccc2C(=O)N1c1ccccc1OC (stereo unspecified)	28.9	n	n	n	85.8	55.8
Cc1ccc(-c2c(C(=O)N/N=C/c3sccc3C)nnn2-c2nonc2N)cc1	n	n	n	n	x	x
Cc1ccc(S(=O)(=O)Nc2cccc3c2O[C@H](CN(C)S(=O)(=O)c2cccs2)[C@@H](C)CN([C@H](C)CO)C3=O)cc1	x	x	n	x	x	x
CO[C@@H]1CN(C)C(=O)c2cc(NC(C)=O)ccc2OC[C@H](C)N(Cc2cc(F)ccc2F)C[C@@H]1C	x	x	n	x	x	x
Cc1noc(C)c1NC(=O)N[C@@H]1C=C[C@H](CC(=O)Nc2ccccc2)O[C@H]1CO	x	x	n	x	x	x
SMILES	FBA Mtb inh	BH1578 lux ind	Mtb BioA inh	GDH-TPI counter-1	Mtb FBA confirm	GDH-TPI counter-2
CCCC1NC(C(=O)O)Cc2c1[nH]c1ccccc21 (stereo unspecified)	29	n	n	n	36	35
Cc1cc(C(=O)COC(=O)c2ccccc2NCCO)c(C)n1CC1CCCO1 (stereo unspecified)	29	n	n	n	+	+
C[C@H](CO)N1C[C@H](C)[C@H](CN(C)Cc2ccc(-c3ccccc3)cc2)Oc2ncc(C#CCN(C)C)cc2C1=O	x	x	n	x	x	x
CNc1cncc(-c2c(OC)cccc2OC)n1	77.2	n	n	n	+	+
O=C(C[C@H]1C=C[C@H](NC(=O)CC2CC2)[C@@H](CO)O1)NCC(F)(F)F	x	x	n	x	x	x
Cc1ccnc(NS(=O)(=O)Cc2ccccc2)c1	44	n	n	n	103	68
CC1(C)Cc2c(c(N3CCCC3)nc3sc(C(=O)Nc4ccccc4)c(N)c23)CO1	33.7	n	x	n	+	+
COc1ccc(NC(=O)Nc2ccc3c(c2)C(=O)N([C@@H](C)CO)C[C@@H](C)[C@@H](CN(C)CC2CCCCC2)OCCCC[C@@H](C)O3)cc1	x	x	n	x	x	x
C[C@@H]1CCCCO[C@H](CN(C)S(=O)(=O)c2cccs2)[C@@H](C)CN([C@H](C)CO)C(=O)c2cc(NC(=O)Nc3cccc4ccccc34)ccc2O1	x	x	n	x	x	x
Cc1cc(OCC(=O)Nc2cccnc2)c2c(C)c(C)c(=O)oc2c1	n	n	n	n	x	x
CC(C)C1NC(C(=O)O)Cc2c1[nH]c1ccccc21 (stereo unspecified)	45	n	n	n	164	142
CCCc1cc(=O)n2[nH]c(C)c(-c3ccccc3OC)c2n1	n	n	n	n	x	x
CCOC(=O)c1[nH]c2ccc(OCC)cc2c1NC(=O)CN1CCC2(CC1)OCCO2	69	n	n	n	+	+
Cn1c(NCCO)nc2c(c1=O)C1(CCCCC1)Cc1ccccc1-2	70.3	x	n	n	+	+
COc1ccc(-c2c(NC(=O)c3ccco3)oc3c(C)cccc3c2=O)cc1	53	n	n	n	n	n
CC(=O)Nc1ccc(C2CC(c3ccc(Cl)cc3)=NN2c2ccccc2)cc1 (stereo unspecified)	n	n	n	n	x	x
O=C(NCCN1CCOCC1)C(=O)NCc1ccco1	n	n	x	n	x	x
Cc1ccc(-n2c(O)c(C=Nc3cc(C)on3)c3ccccc3c2=O)c(C)c1	46.6	n	x	n	+	+
CCC(=O)N(C)C[C@@H]1Oc2ncc(-c3ccc(F)cc3)cc2C(=O)N([C@@H](C)CO)C[C@@H]1C	x	x	n	x	x	x
O=C(C[C@@H]1C=C[C@H](NC(=O)C2CCC2)[C@H](CO)O1)NCC1CC1	x	x	n	x	x	x
O=C(c1ccccc1)N1CC[C@@H]2[C@H](CO)Nc3ccc(C#Cc4cccnc4)cc3[C@@H]21	x	x	n	x	x	x
CC1(C)Oc2cc3oc(=O)ccc3cc2C[C@@H]1O	65	n	n	n	105	107
C[C@H]1CCCCO[C@@H](CN(C)C(=O)Nc2ccc(C(F)(F)F)cc2)[C@@H](C)CN([C@@H](C)CO)C(=O)c2cc(NC(=O)CCC(F)(F)F)ccc2O1	x	x	n	x	x	x
CCN(CC)CC(=O)Nc1ccc(-c2nc3cc(NC(=O)CN(CC)CC)ccc3o2)cc1	88	n	n	n	+	150
C[C@H](CO)N1C[C@H](C)[C@H](CN(C)Cc2ccccc2F)Oc2cc(C#CC3CC3)ccc2S1(=O)=O	x	x	n	x	x	x
